This is a sample that favours compounds with a hit; in the whole collection about 14% have one here.
Lassa entry inh – Lassa virus entry inhibition; hit rate 1.2% among 300,000; Lassa virus pseudotype entry inhibition, cell reporter; Potency, µM (titrated, usually from 37.9 µM), for the others: at the highest dose activity change, negative = inhibition, most hits filed as inhibitors; calls by dose curve; tested in HEK293 cells; note: potency is the fitted concentration of half-maximal effect; nearly all actives have a fitted effect of over 50% in size
HCMV antiviral – inhibitors of human cytomegalovirus; activity change, negative = inhibition, % at 57.5 µM; HFF cells, HCMV-luciferase reporter, 72 h; stronger effect = lower value; hit rate 4.5% among 410,000; in the data active = activity change below about -60%; inconclusive = no clear call, values can overlap the other calls; inactive = above about -39%
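After 16 h attachment at 37C, HFF cells received test compound and HCMV-luciferase (1 PFU/cell); reporter luminescence read 72 h later, data normalized against buffer-only and known inhibitor Salinomycin.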
Pf growth 96h – P. falciparum growth inhibition at 96 hour, primary screen for plastid delayed-death inhibitors. Potency, µM (series often up to 28.7 µM), without a hit: at the highest dose activity change, negative = inhibition, actives largely listed as inhibitors. hit rate 6.9% among 320,000. AID 504834. P. falciparum luciferase reporter growth, 96 h; note: potency is the fitted concentration of half-maximal effect
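Compounds incubated with erythrocytes infected by luciferase-expressing P. falciparum (2% hematocrit, 0.05% parasitemia final) for 96 hours, 37 C in 5% CO2. Growth inhibition scored as decreased luciferase luminescence.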
MARV entry inh – blocks Marburg virus binding to or entry into cells; Marburg virus pseudotyped entry inhibition, cell reporter; Potency, µM (titrated, usually from 37.8 µM), inactives show top-dose activity change, negative = inhibition, usual class: inhibitors; hit rate 1.8% among 300,000; AID 540276; calls by dose curve; tested in HEK293 cells; note: potency is the fitted concentration of half-maximal effect
HCV inhibitor – blocks hepatitis C virus | Huh7.5.1 HCVcc-Cre infection, luciferase reporter, 44 h | Potency, µM (doses to about 41.8 µM), for the others: at the top dose activity change, negative = inhibition, hits mostly inhibitors | hit rate 3.4% among 340,000 | AID 651820; note: potency is the fitted concentration of half-maximal effect
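Compounds are dispensed onto cells plated 4 h earlier at 1,000 per well, with HCVcc-Cre virus (about 0.5 moi) added next. Following 44 h of culture, luminescent signal is measured for 15 sec after 15 min with substrate at room temperature.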
Pf growth 48h – P. falciparum growth inhibition at 48 hours (one generation); Potency, µM (titrated, usually from 28.7 µM), inactives show top-dose activity change, negative = inhibition, actives largely listed as inhibitors; P. falciparum luciferase growth in erythrocytes, 48 h; hit rate 5.9% among 310,000; AID 504832; note: potency is the fitted concentration of half-maximal effect
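Compounds are pin-transferred into medium, infected erythrocytes (2% hematocrit, 0.1% parasitemia final) are added, and plates sit one parasite generation at 37 C in 5% CO2. Detection reagent is then added and luminescence measured.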
* = called active by the depositor; ? = inconclusive; · = no result shown; [ ] = another dose, or the depositor's remark. Unless noted, calls come from the whole dose curve; as a rule, active = well fitted inhibition curve with a large enough effect; inconclusive = small, poorly fitted or top-dose-only effect, or another doubt; inactive = no such curve, though single readings can be large or run the other way. % is set by controls: 0 for no effect and ±100 for the full control effect.

SMILES	Lassa entry inh	HCMV antiviral	Pf growth 96h	MARV entry inh	HCV inhibitor	Pf growth 48h
CCOc1ccc(OCC)c(NS(=O)(=O)c2cc(-c3onc(C)c3C)ccc2OC)c1	6%[46.1 µM]	-4	·	·	·	·
COc1cccc(C=NNC(=O)c2ccncc2)c1O	?	6	·	?	?	·
Cc1ccc(-c2nc3c4ccccc4ccn3c2Cc2ccccc2C(F)(F)F)cc1	·	30	·	·	·	·
COc1cc(OC)cc(C(=O)c2c(C)c(C#N)c3ccccn23)c1	·	-20	?	·	?	8.3µM*
COc1ccc(-n2c(=O)c(CCC(=O)NCCc3ccccc3F)nc3ccccc32)cc1	·	-17	?	·	?	?
Cc1ccc(OCC(=O)Nc2cc3nn(-c4ccccc4)nc3cc2C)cc1	0%[46.1 µM]	60	·	·	·	·
CC(NC(=S)NC1CCCCC1)C(c1cccs1)N1CCOCC1 (stereo not drawn)	-4%	-37	8.3µM*	-28%[46.1 µM]	-1%	?
Cc1ccc(NC(=O)c2oc3ccccc3c2NC(=O)C2CCCO2)cc1C (stereo not drawn)	?	-82*	?	?	?	?
Cc1ccc(N2C(=O)C(CC(=O)Nc3cccc(F)c3)N(CCc3ccccc3F)C2=O)cc1 (stereo not drawn)	-12%[46.1 µM]	23	·	?	·	·
O=C1NC(=O)c2cc(Nc3ccccc3)c(Nc3ccccc3)cc21	?	·	·	23µM*	·	·
Cc1ccccc1Cn1c(-c2cncs2)nc2ccccc21	?	15	14%	5%	-7%	1.5µM*
COc1ccc(OCC(=O)C2CC2)c(C#N)c1	·	51	234%	·	-4%	1.9µM*
C[C@@H](N)C(=O)O	·	·	19%	·	·	17µM*
COc1ccc(-c2cn[nH]c2-c2ccc(OCc3ccc([N+](=O)[O-])cc3)cc2O)cc1OC	·	-96*	9.3µM*	·	?	10µM*
CCCCOc1cccc(C(=O)N(Cc2ccc(Br)o2)C2CCS(=O)(=O)C2)c1 (stereo not drawn)	1%[46.1 µM]	?	·	?	·	·
CCCCC1CCC(C(=O)N(CC(C)C)c2c(N)n(Cc3ccccc3)c(=O)[nH]c2=O)CC1 (stereo not drawn)	·	-15	10µM*	·	9%	?
COc1ccc(C(=O)NCCc2nnc3ccc(SCC(=O)Nc4ccccc4)nn23)cc1	-1%	·	145%	14%	20%	189%
O=c1c2ccccc2nc(/C=C/c2cc(Br)ccc2O)n1CCCO	10µM*	-96*	?	?	?	1.3µM*
CN1CCN(C2=Nc3cc(F)ccc3Cc3ccccc32)CC1	·	·	-24%	·	·	-28%
COc1ccccc1CNC(=O)CCC1N=C2c3ccccc3N=C(SCc3ccc(C)cc3)N2C1=O (stereo not drawn)	-25%[46.1 µM]	18	·	·	·	·
CN1CCC(N(C)C(=O)/C=C/c2cn(-c3ccccc3)nc2-c2cccs2)CC1	?	-111*	?	?	7.9µM*	5.9µM*
Cc1c(Cl)cccc1NC(=S)NCc1ccc(Cl)cc1	-10%	?	·	?	-10%	·
O=C(NCCc1ccccn1)c1cccc(S(=O)(=O)N2CCc3ccccc32)c1	-4%	19	?	-7%	?	?
CNC(=S)N/N=C(\C)c1ccc2c(c1)OCO2	·	-104*	?	·	-14%	24%
CCCCN(Cc1cc2cc(C)ccc2[nH]c1=O)C(=O)c1cccc(Cl)c1	-11%[46.1 µM]	-16	·	21%[46.1 µM]	·	·
O=C(CNC1CC1)Nc1cc(C(F)(F)F)ccc1Cl	·	?	1.5µM*	·	7%	1.2µM*
CSc1oc(-c2ccc(F)cc2)nc1S(=O)(=O)c1ccc(Br)cc1	?	-2	·	-11%[46.1 µM]	·	·
O=C(Nc1ccc(CN2CCOCC2)cc1)c1ccc(-c2ccc(Br)cc2)o1	?	?	9%	?	8.9µM*	1.9µM*
CCOC(=O)N1CCN(Cc2cc(Cl)c3cccnc3c2O)CC1	?	-92*	23%	?	4µM*	2.6µM*
